Test results: the supplement of paper PMC12645437, “Orthogonal IMiD-Degron Pairs Induce Selective Protein Degradation in Cells” (ACS Chemical Biology, 2025)
Over roughly 8,300 sequences, “log2 fold change of degron read counts, EGFP-low vs EGFP+ sorted cells (limma voom), compound-induced degradation” has its median near -1.1; the highest 2% begin near 3.2. The full list was thinned out, with the highest values kept by preference.

T1: CRBN, Q96SW2
T1 chain: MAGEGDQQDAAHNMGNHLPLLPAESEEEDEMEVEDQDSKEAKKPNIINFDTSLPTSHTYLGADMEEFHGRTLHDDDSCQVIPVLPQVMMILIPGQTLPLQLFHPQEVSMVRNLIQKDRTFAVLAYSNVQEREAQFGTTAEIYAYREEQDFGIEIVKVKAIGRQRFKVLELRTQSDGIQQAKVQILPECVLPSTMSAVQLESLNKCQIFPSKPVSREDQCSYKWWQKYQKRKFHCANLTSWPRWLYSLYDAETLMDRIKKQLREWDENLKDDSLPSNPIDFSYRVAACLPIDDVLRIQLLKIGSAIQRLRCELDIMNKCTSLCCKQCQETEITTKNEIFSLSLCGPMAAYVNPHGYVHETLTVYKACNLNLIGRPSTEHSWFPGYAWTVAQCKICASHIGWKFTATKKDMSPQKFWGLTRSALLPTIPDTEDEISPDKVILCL


Target: T1, CRBN, Q96SW2
Experiment: log2 fold change of degron read counts, EGFP-low vs EGFP+ sorted cells (limma voom), compound-induced degradation; higher = more compound-induced degradation of the degron-EGFP fusion; degrons are variants of IKZF1/3 zinc finger 2; compound dose not given here
Settings: Jurkat, 18 h
[1] = compound: compound 19 (5-tert-butyl-thalidomide)
[2] = compound: compound 22 (5-morpholino-thalidomide)
[3] = compound: compound 33 (diphenyl IMiD analogue)
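Further: pooled lentiviral library of zinc finger degron-EGFP fusions in mCherry-positive Jurkat cells, FACS-sorted after compound exposure, with degron abundance counted by next-generation sequencing.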

Row | Sequence | log2 fold change of degron read counts [1] | log2 fold change of degron read counts [2] | log2 fold change of degron read counts [3] | log2 fold change of degron read counts (compound: thalidomide)
1 | FLCSVCGHLFTQKGNLLRHIKL [46F_47L_49S_50V_52G_53H_54L_55F_67L_, Q9UKT9] | -2.16 | -2.42 | -2.1 | -2
2 | LYCPICGFQCTQKGNLLRHIKL [46L_47Y_49P_50I_52G_53F_54Q_55C_67L_, Q9UKT9] | 3.45 | 3.56 | 2.59 | 1.87
3 | LCCPICGFQCTQKGNLLRHIKL [46L_47C_49P_50I_52G_53F_54Q_55C_67L_, Q9UKT9] | 2.04 | 2.42 | 2.76 | 2.48
4 | LTCPICGFQCTQKGNLLRHIKL [46L_47T_49P_50I_52G_53F_54Q_55C_67L_, Q9UKT9] | 0.773 | 2.5 | 2.25 | 2.88
5 | LICPICGFQCTQKGNLLRHIKL [46L_47I_49P_50I_52G_53F_54Q_55C_67L_, Q9UKT9] | 0.317 | 2.57 | 2.11 | 2.94
6 | LDCPICGFQCTQKGNLLRHIKL [46L_47D_49P_50I_52G_53F_54Q_55C_67L_, Q9UKT9] | 0.742 | 0.239 | 0.58 | 1.8
7 | LMCPICGFQCTQKGNLLRHIKL [46L_47M_49P_50I_52G_53F_54Q_55C_67L_, Q9UKT9] | 0.282 | 1.65 | 2.68 | 2.37
8 | LNCPICGFQCTQKGNLLRHIKL [46L_47N_49P_50I_52G_53F_54Q_55C_67L_, Q9UKT9] | 1.88 | 1.12 | 0.537 | 1.19
9 | LKCPICGFQCTQKGNLLRHIKL [46L_47K_49P_50I_52G_53F_54Q_55C_67L_, Q9UKT9] | -0.0362 | -1.47 | -1.46 | 0.648
10 | LQCPICGFQCTQKGNLLRHIKL [46L_47Q_49P_50I_52G_53F_54Q_55C_67L_, Q9UKT9] | 1.01 | 1.71 | 1.77 | 3.45
11 | LRCPICGFQCTQKGNLLRHIKL [46L_47R_49P_50I_52G_53F_54Q_55C_67L_, Q9UKT9] | 0.722 | 0.186 | 1.12 | 1.62
12 | LWCPICGFQCTQKGNLLRHIKL [46L_47W_49P_50I_52G_53F_54Q_55C_67L_, Q9UKT9] | 3.21 | 3.52 | 2.81 | 1.97
13 | LFCPICGFQCTQKGNLLRHIKL [46L_47F_49P_50I_52G_53F_54Q_55C_67L_, Q9UKT9] | 3.36 | 3.29 | 2.33 | 2.04
14 | FMCNVCGAQFTQKGNLLRHIKL [46F_47M_49N_50V_52G_53A_54Q_55F_67L_, Q9UKT9] | -1.96 | -1.18 | 1.65 | -0.484
15 | FYCNVCGAEFTQKGNLLRHIKL [46F_47Y_49N_50V_52G_53A_54E_55F_67L_, Q9UKT9] | 0.141 | -0.307 | -0.204 | -1.92
16 | FDCSVCGHGFTQKGNLLRHIKL [46F_47D_49S_50V_52G_53H_54G_55F_67L_, Q9UKT9] | -2.13 | -2.49 | -2.85 | -2.61
17 | FICEICGHPFTQKGNLLRHIKL [46F_47I_49E_50I_52G_53H_54P_55F_67L_, Q9UKT9] | -2.2 | -1.74 | -1.09 | -0.749
18 | FTCNQCGAFFTQKGNLLRHIKL [46F_47T_49N_50Q_52G_53A_54F_55F_67L_, Q9UKT9] | -2.21 | -2.47 | -2.04 | -1.89
19 | FMCDQCGAMFTQKGNLLRHIKL [46F_47M_49D_50Q_52G_53A_54M_55F_67L_, Q9UKT9] | -2.85 | -3.27 | -1.88 | -2.89
20 | FVCEICGRYFTQKGNLLRHIKL [46F_47V_49E_50I_52G_53R_54Y_55F_67L_, Q9UKT9] | -1.62 | -1.93 | -1.15 | -0.136
21 | LECPICGFQCTQKGNLLRHIKL [46L_47E_49P_50I_52G_53F_54Q_55C_67L_, Q9UKT9] | -0.146 | -0.246 | 2.16 | 3.16
22 | LSCPICGFQCTQKGNLLRHIKL [46L_47S_49P_50I_52G_53F_54Q_55C_67L_, Q9UKT9] | 2.31 | 2.18 | 1.54 | 1.93
23 | LVCPICGFQCTQKGNLLRHIKL [46L_47V_49P_50I_52G_53F_54Q_55C_67L_, Q9UKT9] | 1.16 | 2.72 | 2.04 | 3.09
24 | LGCPICGFQCTQKGNLLRHIKL [46L_47G_49P_50I_52G_53F_54Q_55C_67L_, Q9UKT9] | 3.74 | 2.31 | 1.15 | 1.18
25 | LHCPICGFQCTQKGNLLRHIKL [46L_47H_49P_50I_52G_53F_54Q_55C_67L_, Q9UKT9] | 2.57 | 2.67 | 2.36 | 1.96
26 | LACPICGFQCTQKGNLLRHIKL [46L_47A_49P_50I_52G_53F_54Q_55C_67L_, Q9UKT9] | 3.44 | 2.59 | 1.86 | 1.78
27 | FCCPQCGAHFTQKGNLLRHIKL [46F_47C_49P_50Q_52G_53A_54H_55F_67L_, Q9UKT9] | -1.46 | -2.19 | -0.412 | -1.42
28 | FKCNQCGHPFTQKGNLLRHIKL [46F_47K_49N_50Q_52G_53H_54P_55F_67L_, Q9UKT9] | -2.61 | -2.63 | -2.72 | -2.3
